Assay results as given in the antibiotic and cytotoxicity screens of Wong et al. (2023).
Screen size: about 39,000 compounds; about 3,300 (8.5%) were called active. The sample as a whole holds a higher share of actives than the screen did.

Tested on: HepG2
Experiment: cytotoxicity call (relative viability < 0.9)
Conditions: 10 µM

SMILES | cytotoxicity call
C[C@H](CO)N1C[C@H](C)[C@@H](CN(C)Cc2ccc(-c3ccccc3)cc2)Oc2c(NC(=O)C3CCOCC3)cccc2C1=O | inactive
COCCNC(=O)C[C@H]1CC[C@H]2[C@H](COc3ccc(NC(=O)Nc4cccc(F)c4)cc3C(=O)N2C)O1 | inactive
C[C@H](CO)N1C[C@H](C)[C@H](CN(C)S(C)(=O)=O)Oc2ccc(NC(=O)NC3CCCCC3)cc2CC1=O | inactive
C[C@@H]1CN([C@H](C)CO)S(=O)(=O)c2ccc(C#Cc3ccncc3)cc2O[C@H]1CN(C)C(=O)C1CCOCC1 | active
O=C(CN1CCOCC1)N[C@@H]1CC[C@@H](CCn2cc(C3CCCC3)nn2)O[C@H]1CO | inactive
COc1ccc(NC(=O)Nc2ccc3c(c2)C(=O)N([C@H](C)CO)C[C@H](C)[C@@H](CN(C)S(=O)(=O)c2cccs2)OCCCC[C@H](C)O3)cc1 | inactive
Cc1noc(C)c1NC(=O)N(C)C[C@H]1OCCCC[C@@H](C)Oc2ccc(NC(=O)CCC(F)(F)F)cc2C(=O)N([C@H](C)CO)C[C@H]1C | inactive
Cc1ccc(S(=O)(=O)N[C@H]2CC[C@@H](CC(=O)NCc3ccc(Cl)c(Cl)c3)O[C@@H]2CO)cc1 | inactive
C[C@H](O)C#Cc1ccc2c(c1)O[C@H](CN(C)C)[C@@H](C)CN([C@@H](C)CO)S2(=O)=O | inactive
C[C@@H]1CN([C@H](C)CO)C(=O)c2cccc(NC(=O)c3nc4ccccc4s3)c2O[C@H]1CN(C)C(=O)Nc1ccc(F)cc1 | inactive
CCn1c(=S)ccc2ccccc21 | inactive
COc1ccc(CN(C)C[C@@H]2OCCCC[C@@H](C)Oc3ccc(NC(=O)Nc4ccc(F)cc4)cc3C(=O)N([C@H](C)CO)C[C@H]2C)cc1 | active
Clc1ccc(C2=Nc3cccc4cccc(c34)N2)cc1 | inactive
O=C([C@@H]1N[C@@H]2c3ccc(-c4ccc(F)cc4)c(=O)n3C[C@@H]2[C@H]1CO)N1CCOCC1 | inactive
C[C@H]1CCCCO[C@H](CN(C)C(=O)Nc2ccc(C(F)(F)F)cc2)[C@@H](C)CN([C@@H](C)CO)C(=O)c2cc(NC(=O)Nc3ccc(C(F)(F)F)cc3)ccc2O1 | active
CC(C)NC(=O)N(C)C[C@H]1Oc2ccc(NC(=O)Nc3ccc4c(c3)OCO4)cc2C(=O)N([C@H](C)CO)C[C@H]1C | inactive
Cc1ccc(F)cc1NC(=O)CN | inactive
C[C@@H]1CN([C@@H](C)CO)C(=O)Cc2cc(NC(=O)Cc3cn(C)c4ccccc34)ccc2O[C@@H]1CN(C)S(C)(=O)=O | inactive
C[C@H](CO)N1C[C@H](C)[C@@H](CN(C)C(=O)CN(C)C)Oc2cc(C#C[C@@H](C)O)ccc2S1(=O)=O | inactive
O=C(C[C@H]1C[C@@H]2c3cc(NC(=O)NC4CCCC4)ccc3O[C@@H]2[C@H](CO)O1)NCc1ccc(Oc2ccccc2)cc1 | active
C[C@@H]1CCCCO[C@H](CN(C)S(=O)(=O)c2ccccc2)[C@@H](C)CN([C@@H](C)CO)C(=O)c2cc(NS(=O)(=O)c3cn(C)cn3)ccc2O1 | inactive
C[C@H](CO)N1C[C@H](C)[C@H](CN(C)C(=O)Nc2cccc(F)c2)OCc2ccccc2-c2ccccc2C1=O | inactive
COc1ccc(NC(=O)Nc2ccc3c(c2)CC(=O)N([C@H](C)CO)C[C@H](C)[C@@H](CN(C)Cc2ccc(C(F)(F)F)cc2)O3)cc1 | inactive
C[C@H](CO)N1C[C@H](C)[C@H](CN(C)C(=O)Nc2ccc3c(c2)OCO3)Oc2ccc(NS(=O)(=O)c3cn(C)cn3)cc2CC1=O | inactive
C[C@H]1CN([C@@H](C)CO)C(=O)Cc2cc(NC(=O)Nc3cccc4ccccc34)ccc2O[C@@H]1CN(C)Cc1ccc2c(c1)OCO2 | inactive

SMILES | cytotoxicity call
CCOC(=O)c1c(CN2CCN(Cc3ccccc3)CC2)n(-c2ccccc2)c2cc(Br)c(OC)cc12 | inactive
CCN(CC)CCCCNc1ncc2cc(-c3cc(OC)cc(OC)c3)c(NC(=O)NC(C)(C)C)nc2n1 | active
COc1ccc(NC(=O)[C@@H]2[C@H](c3ccc(C)cc3)CC(=O)N2C(=O)OCc2ccccc2)c2ncccc12 | inactive
COc1ccc(S(=O)(=O)N(C)C[C@H]2Oc3ccc(NC(=O)c4ccncc4)cc3CC(=O)N([C@H](C)CO)C[C@H]2C)cc1 | inactive
O=c1ccc2cc3ccoc3cc2o1 | inactive
O=c1nc[nH]c2c1ncn2[C@@H]1O[C@H](CO)[C@@H](O)[C@H]1O | inactive
C[C@@H]1CN([C@@H](C)CO)C(=O)Cc2cc(NC(=O)Cc3cn(C)c4ccccc34)ccc2O[C@H]1CN(C)Cc1ccc(-c2ccccc2)cc1 | inactive
CCCNC(=O)N(C)C[C@H]1Oc2cc(C#Cc3ccccn3)ccc2S(=O)(=O)N([C@H](C)CO)C[C@@H]1C | inactive
COc1ccc(cc1)S(=O)(=O)N1C[C@]2(C1)CN([C@H](CO)c1c2c2ccc(cc2n1C)OC)C(=O)CN(C)C | active
C[C@@H]1CN([C@@H](C)CO)C(=O)c2cccc(NC(=O)Nc3ccc4c(c3)OCO4)c2O[C@H]1CN(C)Cc1ccc(C(F)(F)F)cc1 | active
C[C@@H]1CN([C@@H](C)CO)C(=O)c2cccc(NC(=O)Nc3ccc(C(F)(F)F)cc3)c2O[C@H]1CN(C)Cc1ccc(C(F)(F)F)cc1 | active
CCOC(=O)[C@H]1C/C=C/C[C@H](C(=O)OCC)C(=O)O[C@H]2[C@@H](OC)O[C@H](CO)[C@@H](OC(=O)c3ccc(Br)cc3)[C@@H]2OC1=O | inactive
CCS(=O)(=O)Nc1ccc2c(c1)C(=O)N(C)C[C@H](OC)[C@@H](C)CN(CCC(F)(F)F)[C@@H](C)CO2 | inactive
COc1ccc([C@@H](NC(=O)C2CCN(Cc3ccc(Oc4ccccc4)cc3)CC2)c2ccccn2)cc1 | inactive
Cc1cccc(/C=C2\CS/C(=C\c3cccc(C)c3)C2=O)c1 | inactive
COCCCNC(=O)[C@@]1(Sc2ccc(C)cc2)CC(=O)N(Cc2cc(C(F)(F)F)cc(C(F)(F)F)c2)[C@@H]1c1ccc(CO)cc1I | inactive
Cc1noc(C)c1S(=O)(=O)Nc1cccc2c1O[C@H](CN(C)S(=O)(=O)c1c(C)noc1C)[C@H](C)CN([C@@H](C)CO)C2=O | inactive
O=C1COC[C@@H](c2ccccc2)N1 | inactive
CC(C)(O)[C@H]1CC[C@@](C)([C@H]2[C@@H](O)C[C@@]3(C)[C@@H]4C[C@H](O[C@@H]5O[C@H](CO)[C@@H](O)[C@H](O)[C@H]5O)[C@H]5C(C)(C)[C@@H](O[C@@H]6OC[C@@H](O)[C@H](O)[C@H]6O)CC[C@@]56C[C@@]46CC[C@]23C)O1 | inactive
O/N=C/c1ccccc1C(F)(F)F | active
C[C@H](CO)N1C[C@H](C)[C@@H](CN(C)S(C)(=O)=O)Oc2ccc(NC(=O)NC3CCCCC3)cc2CC1=O | inactive
CN1C(=O)c2ccccc2C1=O | inactive
C[C@@H]1CN([C@H](C)CO)C(=O)Cc2cc(NC(=O)Nc3ccccc3)ccc2O[C@H]1CN(C)Cc1ccc(Oc2ccccc2)cc1 | active
CCCCCCOc1cccc(N)c1 | inactive
Cc1ccc(S[C@]2(C(=O)NCC(C)C)CC(=O)N(C3Cc4ccccc4C3)[C@@H]2c2ccc(CO)cc2I)cc1 | inactive

SMILES | cytotoxicity call
C[C@@H]1CN([C@@H](C)CO)C(=O)c2cccc(NS(=O)(=O)c3ccc(Cl)cc3)c2O[C@@H]1CN(C)Cc1ccc(-c2ccccc2)cc1 | active
Cc1noc(C)c1S(=O)(=O)Nc1ccc2c(c1)C(=O)N([C@@H](C)CO)C[C@@H](C)[C@@H](CN(C)Cc1ccccc1)OCCCC[C@H](C)O2 | inactive
O=C1c2c(O)cc(CO)cc2C(OC2OC(CO)C(O)C(O)C2O)c2cccc(OC3OC(CO)C(O)C(O)C3O)c21 (stereo not drawn) [CASANTHRANOL [cascaroside A shown] ] | inactive
O=C(C[C@H]1C=C[C@@H](NC(=O)c2cccnc2)[C@@H](CO)O1)NCCN1CCCCC1 | inactive
Cc1ccc(S(=O)(=O)N(C)C[C@H]2Oc3ccc(NS(C)(=O)=O)cc3C(=O)N([C@H](C)CO)C[C@@H]2C)cc1 | inactive
C[C@@H]1CN([C@@H](C)CO)C(=O)Cc2cc(NS(=O)(=O)c3ccccc3)ccc2O[C@@H]1CN(C)S(=O)(=O)c1cn(C)cn1 | inactive
CN1CCC(OC(c2ccccc2)c2ccccc2)CC1.Cl | inactive
C[C@H](CO)N1C[C@H](C)[C@H](CN(C)Cc2ccccc2)OCCCC[C@H](C)Oc2ccc(NC(=O)Nc3cccc4ccccc34)cc2C1=O | inactive
C[C@H](CO)N1C[C@H](C)[C@H](CN(C)C(=O)Nc2ccc(C(F)(F)F)cc2)Oc2c(NC(=O)C3CCCCC3)cccc2C1=O | active
COc1ccc(S(=O)(=O)N(C)C[C@@H]2Oc3ccc(NS(=O)(=O)c4cn(C)cn4)cc3CC(=O)N([C@@H](C)CO)C[C@@H]2C)cc1 | inactive
C[C@@H]1CN([C@@H](C)CO)C(=O)c2cccc(NC(=O)C3CCCCC3)c2O[C@H]1CN(C)S(=O)(=O)c1cn(C)cn1 | inactive
Cc1noc(C)c1S(=O)(=O)Nc1cccc2c1O[C@@H](CN(C)S(=O)(=O)c1ccc(F)cc1)[C@@H](C)CN([C@H](C)CO)C2=O | inactive
C[C@H]1CN([C@@H](C)CO)S(=O)(=O)c2ccc(C#Cc3ccccc3)cc2O[C@H]1CN(C)S(=O)(=O)c1cn(C)cn1 | inactive
COc1ccc(COCC23Oc4ccccc4[C@H]([C@H]2COC(=O)c2ccccc2)n2c(c4ccccc4c(-c4ccccc4)c2=O)N3C)cc1 | active
COc1ccc(COC[C@@]23Oc4ccccc4[C@@H](NC(=S)N2C)[C@H]3CO[Si](C)(C)C(C)(C)C)cc1 | active
COc1ccc(C#Cc2ccc([C@H]3[C@@H](CO)N4CCCCN(S(=O)(=O)c5cn(C)cn5)C[C@H]34)cc2)cc1 | inactive
COc1ccc(NC(=O)N(C)C[C@H]2OCCCC[C@@H](C)Oc3ccc(NS(=O)(=O)c4cccs4)cc3C(=O)N([C@H](C)CO)C[C@H]2C)cc1 | inactive
Cc1ccc(C(=O)c2ccc(Oc3ccccc3)cc2)cc1 | inactive
O=C1c2ccccc2[C@@]2(Cc3ccccc3N(C3CC3)C2=O)[C@H](c2ccc(CO)cc2)N1Cc1ccccc1Cl | inactive
CC(C)[Si](C#C[Si](C(C)C)(C(C)C)C(C)C)(O[C@H](C)c1cn(Cc2cccc(Cl)c2)nn1)C(C)C | inactive
Cc1noc(C)c1S(=O)(=O)Nc1ccc2c(c1)C(=O)N([C@H](C)CO)C[C@H](C)[C@@H](CN(C)CC1CCCCC1)OCCCC[C@H](C)O2 | inactive
C[C@@H]1CN([C@@H](C)CO)C(=O)Cc2cc(NC(=O)Nc3ccc(C(F)(F)F)cc3)ccc2O[C@H]1CN(C)C(=O)Nc1ccc(C(F)(F)F)cc1 | active
C[C@H]1CN([C@@H](C)CO)C(=O)Cc2cc(NC(=O)Cc3cn(C)c4ccccc34)ccc2O[C@H]1CN(C)C(=O)Nc1ccc(C(F)(F)F)cc1 | inactive
